This excerpt belongs to a sample that is enriched for hits.
HttQ103 aggreg – inhibitors of mutant huntingtin aggregate formation in PC12 cells | Potency, µM (titrated, usually from 46.1 µM), most hits filed as inhibitors | actives 1.1% (n = 220,000) | PC12 HttQ103-GFP aggregates, Acumen cytometry, 40 h; further: nearly all actives have a fitted effect of over 60% in size
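Huntingtin Q103 exon 1–GFP aggregates in induced PC12 cells (100 nM tebufenozide) were quantified by cytometry from lysates, with compounds dosed in titration.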
PINK1 modulator – modulators of PINK1 expression | PINK1 immunofluorescence, high-content cytometry, 24 h | actives 0.2% (n = 410,000) | Potency, µM (top dose mostly 76.6 µM), actives largely listed as activators | AID 624263; active means well fitted activation curve with a large enough effect; inconclusive means small, poorly fitted or top-dose-only effect; cell line not stated here; further: nearly all actives have a fitted effect of over 65% in size
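Readout is PINK1 immunofluorescence, quantified alongside mitochondrial, cell and nuclear markers by laser-scanning microplate cytometry. Cells from a stable line were exposed to compound titrations (5 concentrations) for 24 hours, with CCCP controls.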
HTT cytoprotect – Huntington cell model cytoprotection by ATP luminescence; PC12 HTT-Q103 induced, cytoprotection, ATP luminescence, 40 h; actives 0.14% (n = 230,000); AID 1471; Potency, µM (series often up to 56.4 µM), actives largely listed as activators; further: nearly all actives have a fitted effect of over 45% in size
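Compounds were screened for protection of PC12 cells against cell death after tebufenozide induction (100 nM final) of mutant Huntingtin exon 1 (Q103) fused to GFP.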
Epigenetic reg – derepresses silenced GFP reporter in murine cells; murine LDR cells, GFP reporter derepression, 30 h; AID 1865; Potency, µM (series often up to 53.9 µM), most hits filed as activators; actives 0.2% (n = 280,000); further: nearly all actives have a fitted effect of over 60% in size
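Murine LDR cells carrying a silenced, genomically integrated CMV-driven GFP reporter were exposed to compound for 30 hours at 37 C. After PBS washes, GFP-positive cells (20–120 um objects) were counted by laser-scanning microplate cytometry.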
Numbers stand for hits; i = inactive; ? = inconclusive; nt = not tested or not shown; ! = a repeat was not active; [ ] = dose if it differs, or a comment. Unless noted, the call rests on the fitted dose curve; in most records, active means well fitted curve in the direction sought with a large enough effect; inconclusive means small, poorly fitted or top-dose-only effect, or another doubt; inactive means no such curve, though single readings can be large; an effect the other way counts as inactive or inconclusive.

SMILES	HttQ103 aggreg	PINK1 modulator	HTT cytoprotect	Epigenetic reg
Cc1ccc(-n2[nH]c(C)c(/C=N/c3ccccn3)c2=O)cc1	i	nt	i[0.074 µM]	i
Cc1nc2sc(C(N)=O)c(N)c2c(C)c1CC(=O)c1ccccc1	3.55µM	i	i	i
CCOC(=O)/C(=C\C=C1/Sc2ccccc2N1CC)C(C)=O	i	i	i[10 µM]	16µM
CCN(C(=O)CSc1ncnc2sc(C)c(C)c12)C1CCS(=O)(=O)C1 (centres undefined)	i	i	i	i
CN(C)c1ccc(C2N(c3cccc(Cl)c3)C(=O)C3CCCN32)cc1 (centres undefined)	nt	nt	i	nt
C=CCc1cccc(/C=N/NC(=O)C(C)Nc2cccc(C)c2)c1O (centres undefined)	11µM	i	i	i
CC(C)(C)c1nc(NC(=O)Nc2ccccc2)sc1Br	11µM	?	i	i
Cn1nc(C(F)(F)F)c(/C=N/OC(=O)c2ccccc2)c1Sc1ccc(Cl)cc1	14.1µM	i	i	i
Cc1cccc(-n2nc3c([n+]2[O-])CCc2nonc2-3)c1C	i	i	nt	i
Cc1ncc([N+](=O)[O-])n1CCO	i	i	?	i
CCN(CC)c1ccc(Nc2nc(N3CCOCC3)c3ccccc3n2)cc1	7.9µM	i	i	i
CC(=O)Nc1ccc(NC(=O)C(C)OC(=O)c2ccccc2NS(=O)(=O)c2cccs2)cc1 (centres undefined)	i[9.22 µM]	i	i[10 µM]	i
O=C(O)c1cccc(Nc2nc3ccccc3nc2NS(=O)(=O)c2cccs2)c1	nt	i	nt	nt
O=C1c2ccccc2NC2(CCCC2)N1NS(=O)(=O)c1ccccc1	i	i	i	i
CS(=O)(=O)N1N=C(c2ccco2)CC1c1ccc(Br)cc1 (centres undefined)	i	i	i[10 µM]	i
COc1ccccc1NC(=O)/C(C#N)=C/C=C/c1ccco1	i	2.82µM	i	?
CCN(CC)c1ccc2nc3ccccc3[n+](CC)c2c1	nt	i	nt	nt
CCN(CC)CCN(C(=O)c1ccc2c(c1)CCCC2)c1nc2ccc(C)cc2s1	nt	28µM	nt	nt
Cc1ccc(C2CCN(C(=S)NC(C)C)C2)cc1 (centres undefined)	i	i	i	i
Cn1c(=O)c2c(SCc3cccc(C(F)(F)F)c3)nc(-c3ccco3)nc2n(C)c1=O	i	i	i	i
Cc1ccc(NC2=C/C(=N/S(=O)(=O)c3cccs3)c3ccccc3C2=O)cc1C	?	i	nt	i
O=C1CC(c2ccccc2)Cc2[nH]c(=O)c(-c3nc(-c4ccc(Cl)cc4)cs3)cc21 (centres undefined)	nt	i	nt	i
COC(=O)c1cc(S(=O)(=O)NCc2ccc3c(c2)OCO3)c[nH]1	nt	i	nt	nt
FC(F)(F)c1cc(C(F)(F)F)c2ccc(N/N=C/c3ccccc3)nc2n1	i	i	i	i
CC1(C(=O)NS(=O)(=O)c2ccc(F)cc2F)CCN1C(=O)Cc1ccccc1 (centres undefined)	nt	i	nt	nt
SMILES	HttQ103 aggreg	PINK1 modulator	HTT cytoprotect	Epigenetic reg
CC(C)CN1C(=S)SC(C)(C)C1n1oc(=O)n(-c2ccc(Cl)cc2)c1=O (centres undefined)	25µM	i	i	i
CCOC(=O)c1cc(-c2ccccc2)n(CCC(=O)Nc2ccc(C(F)(F)F)cc2)c1C	nt	39.8µM	nt	?
COCC(=O)O[C@]1(CCN(C)CCCc2nc3ccccc3[nH]2)CCc2cc(F)ccc2[C@@H]1C(C)C	7.9µM!	i	i	i
C[n+]1c2n(c3ccccc31)N=C(c1ccccc1)CS2	10µM	?	i	i
Oc1cccc2c(NC(=S)Nc3ccc(OC(F)F)cc3)cccc12	13µM	i	i[10 µM]	i
Cc1nnc(NC(=O)CSc2nnnn2Cc2ccccc2)s1	0.35µM	i	?	i
Cc1ccc(-c2ccc(SCC(=O)N3CCc4ccccc43)nn2)cc1	i	nt	i[10 µM]	i
Cc1cc(C)c[n+](C2=C([O-])c3ccccc3C(=O)/C2=N\S(=O)(=O)c2cccs2)c1	i	i	i[1.9 µM]	i
CC(C)Nc1ncnc2c1cnn2-c1ccc(Cl)cc1	22µM	i	i[10 µM]	i
CCCNC(=O)c1cc(C2CCCCN2S(=O)(=O)c2ccc(OC)cc2)on1 (centres undefined)	nt	i	nt	nt
Cc1cccc(NC(=O)c2c(-c3ccccc3)noc2C)n1	i	i	2.24µM	i
CN1C(=O)[C@H]2[C@@H](C3CC3)N3C(=O)CN(Cc4ccccn4)C(=O)[C@@]3(Cc3ccccc3)[C@H]2C1=O	nt	i	nt	nt
Cc1ccc(S(=O)(=O)SC/C=C/CSS(=O)(=O)c2ccc(C)cc2)cc1	nt	i	nt	nt
CN(C)c1ccc(/C=C/c2cc(=O)[nH]c3ccccc23)cc1	nt	i	nt	nt
CC1=Nc2ccccc2/C1=C\c1nc(-c2ccc(C(F)(F)F)cc2)oc1O	i	?	i	12.6µM
Cc1nc([N+](=O)[O-])c(Sc2nc3ccccc3n2C)n1Cc1ccccc1	10µM	i	i[10 µM]	i
